# Measured values taken from article PMC9838217, “Structure of SALL4 zinc finger domain reveals link between AT-rich DNA binding and Okihiro syndrome”.
# Residue numbers refer to the chain shown, from its start.
# What was measured:
# Assay in all cases: HT-SELEX; high values mean tight binding
# Conditions in all cases: protein: recombinant; vector His6-GST; dsDNA, one strand shown
# [1] = target: T1, SALL4 ZFC4 WT (HT-SELEX) (Mus musculus, UniProt Q8BX22 870-940)
# T1 sequence: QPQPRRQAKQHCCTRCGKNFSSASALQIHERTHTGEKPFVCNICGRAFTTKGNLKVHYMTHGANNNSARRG
# In short: (§1)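 A 100 µl reaction of 10 mM Tris–HCl pH 7.5, 50 mM NaCl, poly(dI-dC) and DTT held purified recombinant mouse SALL4 zinc finger cluster 4 (residues 870–940, 1 µg) and library DNA (1.5 µg first cycle, 200 ng later) for 10 min at room temperature. Complexes captured on Ni2+ beads were washed, PCR-amplified and reselected for up to 6 cycles, in triplicate, then MiSeq-sequenced and scanned for 6-mers. Binding signal is the read fraction of each canonical k-mer expressed as fold change over the initial random library.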
# [2] = target: T2, SALL4 ZFC4 R900W (HT-SELEX) (Mus musculus, UniProt Q8BX22 870-940, R900W)
# T2 sequence: T1 sequence with R31W
# In short: as §1
# [3] = target: T3, SALL4 ZFC4 G921D (HT-SELEX) (Mus musculus, UniProt Q8BX22 870-940, G921D)
# T3 sequence: T1 sequence with G52D
# In short: as §1
Sequence,binding signal [1],binding signal [2],binding signal [3]
TAAGTA,2.21 ± 0.113 fold-change vs cycle 0,2.23 ± 0.16 fold-change vs cycle 0,1.89 ± 0.229 fold-change vs cycle 0
CAACTG,0.724 ± 0.0172 fold-change vs cycle 0,0.829 ± 0.0401 fold-change vs cycle 0,0.9 ± 0.0128 fold-change vs cycle 0
ACAAGT,1.24 ± 0.0226 fold-change vs cycle 0,1.4 ± 0.0269 fold-change vs cycle 0,1.35 ± 0.0304 fold-change vs cycle 0
ATTTAA,3.2 ± 0.134 fold-change vs cycle 0,2.48 ± 0.146 fold-change vs cycle 0,2.15 ± 0.212 fold-change vs cycle 0
GGGTAC,0.482 ± 0.0239 fold-change vs cycle 0,0.556 ± 0.011 fold-change vs cycle 0,0.641 ± 0.0594 fold-change vs cycle 0
ACGAAC,0.667 ± 0.0536 fold-change vs cycle 0,0.807 ± 0.0318 fold-change vs cycle 0,0.861 ± 0.0438 fold-change vs cycle 0
AGAGCT,0.658 ± 0.0205 fold-change vs cycle 0,0.784 ± 0.026 fold-change vs cycle 0,0.8909 ± 0.00859 fold-change vs cycle 0
CGATCC,0.359 ± 0.0529 fold-change vs cycle 0,0.43 ± 0.0262 fold-change vs cycle 0,0.584 ± 0.0363 fold-change vs cycle 0
CTAATA,2.24 ± 0.127 fold-change vs cycle 0,2.01 ± 0.099 fold-change vs cycle 0,1.81 ± 0.144 fold-change vs cycle 0
CGATTA,1.16 ± 0.0473 fold-change vs cycle 0,1.17 ± 0.0726 fold-change vs cycle 0,1.18 ± 0.023 fold-change vs cycle 0
CCGTCA,0.358 ± 0.0271 fold-change vs cycle 0,0.431 ± 0.0281 fold-change vs cycle 0,0.531 ± 0.0693 fold-change vs cycle 0
AAGCGT,0.524 ± 0.0507 fold-change vs cycle 0,0.607 ± 0.0218 fold-change vs cycle 0,0.726 ± 0.0141 fold-change vs cycle 0
AAGAGT,1.418 ± 0.0105 fold-change vs cycle 0,1.59 ± 0.0431 fold-change vs cycle 0,1.48 ± 0.0973 fold-change vs cycle 0
CAGCAC,0.3 ± 0.0076 fold-change vs cycle 0,0.335 ± 0.0156 fold-change vs cycle 0,0.476 ± 0.0603 fold-change vs cycle 0
AACCCC,0.459 ± 0.0283 fold-change vs cycle 0,0.547 ± 0.00959 fold-change vs cycle 0,0.617 ± 0.0497 fold-change vs cycle 0
CCAGAA,0.726 ± 0.028 fold-change vs cycle 0,0.821 ± 0.0147 fold-change vs cycle 0,0.852 ± 0.0285 fold-change vs cycle 0
CAATGG,0.767 ± 0.067 fold-change vs cycle 0,0.849 ± 0.0267 fold-change vs cycle 0,0.923 ± 0.0362 fold-change vs cycle 0
GACTTA,1.27 ± 0.0397 fold-change vs cycle 0,1.4 ± 0.0678 fold-change vs cycle 0,1.33 ± 0.102 fold-change vs cycle 0

Sequence,binding signal [1],binding signal [2],binding signal [3]
GTTCAA,1.2 ± 0.0638 fold-change vs cycle 0,1.34 ± 0.0679 fold-change vs cycle 0,1.3 ± 0.0535 fold-change vs cycle 0
AAATCT,1.82 ± 0.0976 fold-change vs cycle 0,1.85 ± 0.0812 fold-change vs cycle 0,1.72 ± 0.124 fold-change vs cycle 0
ACCCCT,0.522 ± 0.0409 fold-change vs cycle 0,0.619 ± 0.0154 fold-change vs cycle 0,0.676 ± 0.0257 fold-change vs cycle 0
AGCTGG,0.346 ± 0.0084 fold-change vs cycle 0,0.411 ± 0.0182 fold-change vs cycle 0,0.522 ± 0.0592 fold-change vs cycle 0
GTGAAA,1.16 ± 0.0303 fold-change vs cycle 0,1.27 ± 0.0355 fold-change vs cycle 0,1.19 ± 0.0481 fold-change vs cycle 0
GCACAC,0.35 ± 0.011 fold-change vs cycle 0,0.453 ± 0.0146 fold-change vs cycle 0,0.583 ± 0.0993 fold-change vs cycle 0
AATCTA,2.03 ± 0.138 fold-change vs cycle 0,2 ± 0.0814 fold-change vs cycle 0,1.8 ± 0.18 fold-change vs cycle 0
CTGGTC,0.403 ± 0.00696 fold-change vs cycle 0,0.499 ± 0.0159 fold-change vs cycle 0,0.601 ± 0.0523 fold-change vs cycle 0
AAATCC,1.19 ± 0.0372 fold-change vs cycle 0,1.27 ± 0.0238 fold-change vs cycle 0,1.24 ± 0.0539 fold-change vs cycle 0
ATCGCA,0.515 ± 0.00556 fold-change vs cycle 0,0.522 ± 0.0161 fold-change vs cycle 0,0.667 ± 0.0619 fold-change vs cycle 0
CTTCGA,0.707 ± 0.0176 fold-change vs cycle 0,0.789 ± 0.0144 fold-change vs cycle 0,0.875 ± 0.0344 fold-change vs cycle 0
CAGTCC,0.44 ± 0.0267 fold-change vs cycle 0,0.544 ± 0.0287 fold-change vs cycle 0,0.63 ± 0.0382 fold-change vs cycle 0
ATTTCA,2.56 ± 0.117 fold-change vs cycle 0,1.87 ± 0.0758 fold-change vs cycle 0,1.7 ± 0.117 fold-change vs cycle 0
CCTAAC,0.883 ± 0.0279 fold-change vs cycle 0,0.976 ± 0.0147 fold-change vs cycle 0,1 ± 0.0113 fold-change vs cycle 0
AAGTAA,2.17 ± 0.0689 fold-change vs cycle 0,2.26 ± 0.152 fold-change vs cycle 0,1.91 ± 0.204 fold-change vs cycle 0
AACGTT,1.19 ± 0.0242 fold-change vs cycle 0,1.33 ± 0.0216 fold-change vs cycle 0,1.24 ± 0.0303 fold-change vs cycle 0
AAACTA,1.88 ± 0.106 fold-change vs cycle 0,1.85 ± 0.13 fold-change vs cycle 0,1.68 ± 0.169 fold-change vs cycle 0
GTATCA,1.39 ± 0.0637 fold-change vs cycle 0,1.4 ± 0.0395 fold-change vs cycle 0,1.38 ± 0.0408 fold-change vs cycle 0
